# System: Staphylococcus aureus
# Experiment: Antibacterial activity against Staphylococcus aureus MRSA ATCC 43300 (CO-ADD:GP_020); MIC in CAMBH media using NBS plates, by Resazurin F(560/590)
# Format: functional
# Conditions: Concentration 20 uM, ASSAY_TEST Inhibition of Bacterial Growth, detection method Resazurin, Fluorescence (ex560/em590), MEDIA CAMHB, plate type 384well, CORNING #3640, time 18 hr
row,SMILES,Inhibition [%]
1,COc1ccc(C2OC3=Nc4cc(C)c(C)cc4NC3=C2O)cc1 (stereo not given),19.36
2,O=C1COc2cccnc2N1,8.1
3,Nc1nc(SCc2ccccc2)sc1C(=O)N1CCCCC1,18.6
4,CS(=O)(=O)Oc1ccc(Br)c2cccnc12,10.68
5,O=c1[nH]c2c(cnn2-c2ccc(Cl)cc2)c(=O)n1-c1cccc(Cl)c1,5.86
6,Cc1ccc(Nc2nnc(S)s2)cc1F,-5.24
7,CCSc1nc(C)c(C)c(O)n1,-7.95
8,COc1c(O)ccc2c1CN1CCc3cc4c(cc3C1C2)OCO4 (stereo not given),12.64
9,Oc1ccccc1-n1c(-c2ccccc2)ccc1-c1ccccc1,3.47
10,CC1=Nc2ccccc2/C1=C\c1c(C)[nH]c2ccccc12,7.03
11,Oc1ccc2ccccc2c1/N=N/c1ccc(F)cc1,3.11
12,O=P(O)(O)c1cc(-c2ccccc2)oc1-c1ccccc1,-4.92
13,Nc1ccn(C2OC(CCl)C(O)C2O)c(=O)n1 (stereo not given),16.82
14,NC(S)=Nc1cccc(Cl)c1,9.52
15,Cc1nc2[nH]c(=O)n(O)c(=O)c2s1,4.12
16,N#CC1=C(Nc2ccccc2Cl)SC(c2ccccc2O)NC1=O (stereo not given),1.74
17,Cc1nc(Nc2ccc(F)cc2)nc(Nc2ccc(F)cc2)c1[N+](=O)[O-],16.01
18,c1ccc(-c2ccc(-c3nccc4ccccc34)[nH]2)cc1,-4.96
19,CC(=O)[C@H]1CC[C@H]2[C@@H]3CCC4=CC(=O)CC[C@]4(C)[C@@]3(F)[C@@H](O)C[C@]12C,0.89
20,COc1ccc2c(n1)Sc1nc3ccccc3nc1N2,9.7
21,CCOC(=O)Nc1ccc2[nH]c(-c3cscn3)nc2c1,14.96

# System: Acinetobacter baumannii
# Experiment: Antibacterial activity against Acinetobacter baumannii ATCC 19606 (CO-ADD:GN_034); MIC in CAMBH media using NBS plates, by Resazurin F(560/590)
# Format: functional
# Conditions: Concentration 20 uM, ASSAY_TEST Inhibition of Bacterial Growth, detection method Resazurin, Fluorescence (ex560/em590), MEDIA CAMHB, plate type 384well, CORNING #3640, time 18 hr
row,SMILES,Inhibition [%]
1,COc1ccc(C(=S)N2CCN(c3ccccc3C)CC2)cc1,-20.13
2,N#CC1=CC2CN(Cc3ccccc3)C1C1C(=O)N(c3ccccc3)C(=O)C21 (stereo not given),3.07
3,CC1CC=C(O)C12OCC(C)(C)CO2 (stereo not given),-6.5
4,COc1ccc([N+](=O)[O-])cc1NC(=O)N(C)Cc1ccco1,17.46
5,CCCN=C(S)Nc1ccccc1,-0.42
6,OC(COc1ccc(Cl)cc1)CN1CCN(c2cccc(Cl)c2)CC1 (stereo not given),-3.41
7,COc1ccc2c3c([nH]c2c1)[C@H]1C[C@H]2[C@H](C[C@@H](O)[C@H](OC)[C@H]2CO)CN1CC3,7.85
8,C1COCCN1.O=C(O)C(C=C(Cl)Cl)N1CCOCC1 (stereo not given),-4.57
9,OC1(Cc2ccccc2)CCNCC1,-10.57
10,C/C(=N\O)C1CC(CC(=O)O)C1(C)C (stereo not given),-12.7
11,Clc1nc(NCCc2ccccc2)c2c[nH]nc2n1,12.4
12,CC(NC(=O)c1ccc(Cl)c(Cl)c1)c1ccc(-c2ccccc2)cc1 (stereo not given),7.23
13,O=C(Nc1ccc2ccccc2c1)c1cccc(F)c1,-12.84
14,O=C(/C=C/C(=O)N1CCc2ccccc2C1)N1CCc2ccccc2C1,-9.4
15,O=C(O)C1OCC2(CO1)COC(C(=O)O)OC2 (stereo not given),-13.06
16,CC1(C)C2CCC(CN=C(N)CSS(=O)(=O)O)C1C2 (stereo not given),14.08
17,CCCCSc1cc(O)nc(N)n1,-7.06
18,CCc1oc2ccccc2c1C(=O)c1cc(Br)c(O)c(Br)c1 [BENZBROMARONE],-9.24
19,COc1ccc(C2OC3=Nc4cc(C)c(C)cc4NC3=C2O)cc1 (stereo not given),6.66
20,O=C1COc2cccnc2N1,-14.05

row,SMILES,Inhibition [%]
1,Nc1nc(SCc2ccccc2)sc1C(=O)N1CCCCC1,4.73
2,CS(=O)(=O)Oc1ccc(Br)c2cccnc12,10.16
3,O=c1[nH]c2c(cnn2-c2ccc(Cl)cc2)c(=O)n1-c1cccc(Cl)c1,6.48
4,Cc1ccc(Nc2nnc(S)s2)cc1F,-6.73
5,CCSc1nc(C)c(C)c(O)n1,-12.73
6,COc1c(O)ccc2c1CN1CCc3cc4c(cc3C1C2)OCO4 (stereo not given),10.47
7,Oc1ccccc1-n1c(-c2ccccc2)ccc1-c1ccccc1,1.43
8,CC1=Nc2ccccc2/C1=C\c1c(C)[nH]c2ccccc12,6.7
9,Oc1ccc2ccccc2c1/N=N/c1ccc(F)cc1,4.07
10,O=P(O)(O)c1cc(-c2ccccc2)oc1-c1ccccc1,9.92
11,Nc1ccn(C2OC(CCl)C(O)C2O)c(=O)n1 (stereo not given),-8.52
12,NC(S)=Nc1cccc(Cl)c1,-8.51
13,Cc1nc2[nH]c(=O)n(O)c(=O)c2s1,-18.15
14,N#CC1=C(Nc2ccccc2Cl)SC(c2ccccc2O)NC1=O (stereo not given),-8.74
15,Cc1nc(Nc2ccc(F)cc2)nc(Nc2ccc(F)cc2)c1[N+](=O)[O-],5.04
16,c1ccc(-c2ccc(-c3nccc4ccccc34)[nH]2)cc1,-13.85
17,CC(=O)[C@H]1CC[C@H]2[C@@H]3CCC4=CC(=O)CC[C@]4(C)[C@@]3(F)[C@@H](O)C[C@]12C,-16.68
18,COc1ccc2c(n1)Sc1nc3ccccc3nc1N2,-15.29
19,CCOC(=O)Nc1ccc2[nH]c(-c3cscn3)nc2c1,-19.41

# Source: ChEMBL document CHEMBL4296182, “CO-ADD screening of NIH NCI Diversity Set V”
